Screens as filed in PubChem BioAssay.
Tg IFNy HTS: blocks Toxoplasma gondii growth in the presence of IFN-gamma; Toxoplasma gondii growth in IFN-gamma-treated host cells; hits give low values; activity change, negative = inhibition, % (no concentration beside the values); 3.8% of 69,000 active; in the data active = activity change below about -70%, passing the limit was not always enough;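 also: host cells are HeLa cells infected with Toxoplasma gondii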
The depositor's hits bear a star; ! = not confirmed by another sample. The sample as a whole holds a higher share of hits than the screen did.

Screening CC(O)CN1CCCC2(CCN(c3cnccn3)CC2)C1 (stereo not drawn) returned Tg IFNy HTS 9.
For COc1ccc2c(c1)CC/C2=N/OC(=O)c1cc(SC)ccc1Cl the results were Tg IFNy HTS -91*.
`OCCCc1cn(C2CCN(c3nn4cnnc4c4ccccc34)CC2)nn1` gave Tg IFNy HTS 0.
Screening CCc1ccc(S(=O)(=O)N2CCC3(CCCN(Cc4c(C)noc4C)C3)C2)cc1 (stereo not drawn) returned Tg IFNy HTS -72*.
CCc1ccc(CN2CCC(CNC(=O)Nc3ccccc3)C2)nc1 (stereo not drawn) was read as Tg IFNy HTS -55.
CNCCCN1c2ccccc2CCc2ccccc21 was read as Tg IFNy HTS -83*!.
`CCN(CC1CCOCC1)C(=O)c1cnccc1C` gave Tg IFNy HTS 56.
`Cc1nc(Nc2ncc(C(=O)Nc3c(C)cccc3Cl)s2)cc(N2CCN(CCO)CC2)n1` gave Tg IFNy HTS -77*.
CSc1sc(C(=O)Nc2cc(C(F)(F)F)cc(C(F)(F)F)c2)c2c1C=CCC2 was read as Tg IFNy HTS -55.
For COc1cccc(C(=O)N2CCc3c([nH]c4ccccc34)C2c2ccc(Cl)cc2)c1 (stereo not drawn) the results were Tg IFNy HTS -99*.
For COc1ccc(-c2nc3c(s2)CN(S(=O)(=O)Cc2ccccc2)CC3)cc1OC the results were Tg IFNy HTS -35.
For COc1ccc(-n2c(C)cc(CNS(=O)(=O)c3ccc4c(c3)CCC(=O)N4)c2C)cc1 the results were Tg IFNy HTS 258.
Screening COCCN1C(=O)CCC2C1CCN2C(=O)c1ccc2[nH]ccc2c1 (stereo not drawn) returned Tg IFNy HTS 0.
COCC#Cc1ccc([C@@H]2[C@@H](CO)N3C(=O)CN(C(=O)c4ccncc4)C[C@@H]23)cc1 was read as Tg IFNy HTS -47.
For S=C(NCCc1ccccn1)NC1CC2CCC1C2 (stereo not drawn) the results were Tg IFNy HTS 62.
`O=C(NC1CCCC1)N1CCC2(C1)c1ccccc1S(=O)(=O)N2Cc1ccccc1` (stereo not drawn) gave Tg IFNy HTS -7.
CC(C)(C)c1ncc2c(n1)CN(C(=O)c1scc3c1OCCO3)C2 was read as Tg IFNy HTS 29.
`COc1ccc(S(=O)(=O)N(C)C[C@@H]2Oc3ccc(NC(=O)Nc4ccc(C(F)(F)F)cc4)cc3C(=O)N([C@H](C)CO)C[C@H]2C)cc1` gave Tg IFNy HTS -75*.
COC(=O)c1cc(S(C)(=O)=O)ccc1OC was read as Tg IFNy HTS 16.
Screening CSc1nn(-c2ccccc2)cc1-c1noc(-c2cccs2)n1 returned Tg IFNy HTS 97.
Cc1ccc(-c2nc(Cn3nnc(C(=O)NCc4ccc5c(c4)OCO5)c3C)c(C)o2)cc1 was read as Tg IFNy HTS -45.
For Cc1onc(-c2ccccc2)c1CNC(=O)C1CCN(c2nccc(C(F)(F)F)n2)CC1 the results were Tg IFNy HTS -66.
`Cc1ccccc1-c1ccc([C@H]2[C@H](CO)N3CCCCN(S(=O)(=O)Cc4ccccc4)C[C@@H]23)cc1` gave Tg IFNy HTS -47.
Cc1nccn1C(C(=O)Nc1ccc2c(c1)nc(C(F)(F)F)n2C)c1ccccc1 (stereo not drawn) was read as Tg IFNy HTS 13.
For CCOc1ccccc1C(=O)N1CCC2(CC1)Nc1ccccc1-n1cccc12 the results were Tg IFNy HTS 40.
`CC(=O)Nc1ccc(NC(=O)CN2C(=O)CCc3cc(S(=O)(=O)N4CCCCC4C)ccc32)cc1` (stereo not drawn) gave Tg IFNy HTS -6.
For COCCN(C)CC1COC2(CCCN(C(=O)c3ccc4nc[nH]c4c3)C2)C1 (stereo not drawn) the results were Tg IFNy HTS 3.
`Cc1nc(SCc2c(Cl)cccc2Cl)nc(OC(=S)N(C)C)c1C` gave Tg IFNy HTS -64.
`Cc1cnc(NC(=O)C2=C(O)c3ccccc3S(=O)(=O)N2C)s1` gave Tg IFNy HTS 43.
Screening Clc1cccc(Nc2nnc(-c3ccccc3)c3ccccc23)c1 returned Tg IFNy HTS 2.
`COCC1CC2(CCN(C(=O)c3ccc4ccccc4n3)CC2)CO1` (stereo not drawn) gave Tg IFNy HTS 4.
For COCC(=O)Nc1ccc2c(c1)C(=O)N(C)[C@@H]1CC[C@H](CC(=O)NC3Cc4ccccc4C3)O[C@H]1CO2 the results were Tg IFNy HTS -11.
For CNC(=O)c1cc(=O)n(CC(=O)Nc2cc(Cl)ccc2OC)c2ccccc12 the results were Tg IFNy HTS 4.
`O=C(C[C@H]1C=C[C@H](NC(=O)Cc2cccnc2)[C@H](CO)O1)NCc1ccc2c(c1)OCO2` gave Tg IFNy HTS 42.
Screening COc1ccc(-c2ccnc(SCC(=O)Nc3ccccc3)n2)cc1 returned Tg IFNy HTS -23.
COc1cc(NC(=O)NCC(c2cccnc2)c2cn(C)c3ccccc23)cc(OC)c1OC (stereo not drawn) was read as Tg IFNy HTS 436.
For Cc1oc(-c2ccc(C(=O)NCc3ccccn3)cc2)nc1CN1CCN(c2ccccc2)CC1 the results were Tg IFNy HTS -29.
`CCN1c2cc(C)ccc2-n2cccc2C12CCN(S(=O)(=O)c1c(C)noc1C)CC2` gave Tg IFNy HTS 64.
`CC(=O)Nc1ccc2[nH]c(C)c(CC=C(Cl)Cl)c(=O)c2c1` gave Tg IFNy HTS 2.
For O=C(NCC(O)c1ccccc1)c1ccc(NC(=O)C2CCC2)cc1 (stereo not drawn) the results were Tg IFNy HTS 7.
`CCN(CC)C(=O)CSc1nnc2c(n1)[nH]c1ccc(C)cc12` gave Tg IFNy HTS 4.
Screening CCN1C(=O)CCc2cc(NC(=O)c3ccsc3)ccc21 returned Tg IFNy HTS 84.
`COc1ccc(C(=O)c2sc3nc(C)cc(C(F)(F)F)c3c2N)cc1OC` gave Tg IFNy HTS -8.
Screening COCCCNC1=NCCNC12CCN(S(=O)(=O)c1ccc(C)cc1C)CC2 returned Tg IFNy HTS 15.
`COc1ccc(-c2cncc(C(N)=O)c2)cn1` gave Tg IFNy HTS 81.
`CSc1ccc(C2c3[nH]c4ccccc4c3CCN2C(=O)c2cccnc2)cc1` (stereo not drawn) gave Tg IFNy HTS 468.
Screening O=C(Nc1ccc(-c2nc(-c3ccccc3)co2)cc1)Nc1ccccc1Br returned Tg IFNy HTS 24.
`NCCc1nncn1-c1cccc2ccccc12` gave Tg IFNy HTS 7.
CCc1ccc(CNC(=O)c2nc(Nc3cccc(C)c3)c3ccccc3n2)cc1 was read as Tg IFNy HTS -98*.
O=c1c(N=Nc2ccccc2)c(-c2ccccc2)[nH]n1-c1ccccc1 was read as Tg IFNy HTS 11.
For CSc1ccc(Cl)c(C(=O)Nc2ccc(-c3nc(Cn4cccn4)c(C)o3)cc2)c1 the results were Tg IFNy HTS -93*.
Cc1onc(-c2ccccc2)c1CNC(=O)NC1CCN(C(=O)OCc2ccccc2)CC1 was read as Tg IFNy HTS -82*.
For C[C@]12CC[C@@H]3c4ccc(O)cc4C(=O)C[C@H]3[C@@H]1CC[C@@H]2O the results were Tg IFNy HTS -3.
For CN(C)CCN1CCN(C(=O)c2cscn2)Cc2cccnc21 the results were Tg IFNy HTS 5.
COC(=O)c1ccc(NC(=O)c2ccccc2SC)cc1 was read as Tg IFNy HTS 92.
For Cn1c(=O)c(-c2nc(-c3ccc(Br)cc3)no2)c(O)c2cc(F)ccc21 the results were Tg IFNy HTS 9.
For Cc1noc(C)c1NC(=O)Nc1ccc2c(c1)C(=O)N(C)[C@@H]1CC[C@H](CC(=O)N[C@@H]3CCN(Cc4ccccc4)C3)O[C@@H]1CO2 the results were Tg IFNy HTS 4.
For Cc1cccc(CN2CCC3(CCC(COCC4CC4)N3C)CC2)n1 (stereo not drawn) the results were Tg IFNy HTS -85*.
